# Reference: PubChem BioAssay AID1159580 (chemical genetic matrix, 2015)
# Screen size: about 5,500 compounds; about 2,000 (36%) were called active. Inconclusive results (about 18%) are left out. The list shows a part of the results. Unmarked numbers belong to inactive results. Rule as the data show it: active = normalized growth mostly below about 0.91 (no sharp cut-off); inconclusive = no clear call, values can overlap the other calls; inactive = mostly above about 0.92.
# Assay: chemical genetic growth profiling, strain panel (AID 1159580);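 also: tested at 20 µM; growth read once vehicle control cultures reached saturation at 30 °C; 1 = growth at the plate median or of vehicle wells; lower values mean less growth of the strain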
# Conditions: growth OD
structure (smiles),measurement,setting,value
C=C1c2c(Cl)ccc(O)c2C(O)=C2C(=O)[C@]3(O)C(O)=C(C(N)=O)C(=O)[C@@H](N(C)C)[C@@H]3[C@@H](O)[C@H]12,normalized growth,"S. cerevisiae deletion strains, locus YJR075W, strain HOC1, hits give low values",0.96
same,normalized growth,"S. cerevisiae deletion strains, locus YKL009W, strain mrt4, hits give low values",1
same,normalized growth,"S. cerevisiae deletion strains, locus YKL068W, hits give low values",0.989
same,normalized growth,"S. cerevisiae deletion strains, locus YKL085W, strain MDH1 (second series), hits give low values",0.971
same,normalized growth,"S. cerevisiae deletion strains, locus YKL085W, strain MDH1, hits give low values",0.971
same,normalized growth,"S. cerevisiae deletion strains, locus YKL160W, strain elf1, hits give low values",0.999
same,normalized growth,"S. cerevisiae deletion strains, locus YKL190W, strain CNB1, hits give low values",0.979
same,normalized growth,"S. cerevisiae deletion strains, locus YKR001C, strain vps1, hits give low values",0.917
same,normalized growth,"S. cerevisiae deletion strains, locus YKR026C, strain gcn3, hits give low values",0.983
same,normalized growth,"S. cerevisiae deletion strains, locus YKR091W, strain srl3, hits give low values",0.973
same,normalized growth,"S. cerevisiae deletion strains, locus YLL001W, strain dnm1, hits give low values",1.01
same,normalized growth,"S. cerevisiae deletion strains, locus YLL026W, hits give low values",0.996
same,normalized growth,"S. cerevisiae deletion strains, locus YLL041C, strain sdh2, hits give low values",0.985
same,normalized growth,"S. cerevisiae deletion strains, locus YLR027C, strain aat2, hits give low values",1
same,normalized growth,"S. cerevisiae deletion strains, locus YLR039C, strain RIC1, hits give low values",0.968
same,normalized growth,"S. cerevisiae deletion strains, locus YLR058C, strain SHM2, hits give low values",0.937
same,normalized growth,"S. cerevisiae deletion strains, locus YLR102C, strain apc9, hits give low values",0.986
same,normalized growth,"S. cerevisiae deletion strains, locus YLR113W, strain HOG1, hits give low values",1.01
same,normalized growth,"S. cerevisiae deletion strains, locus YLR221C, strain rsa3, hits give low values",0.935
same,normalized growth,"S. cerevisiae deletion strains, locus YLR258W, strain gsy2, hits give low values",0.948
same,normalized growth,"S. cerevisiae deletion strains, locus YLR262C, strain YPT6 (second series), hits give low values",0.974
same,normalized growth,"S. cerevisiae deletion strains, locus YLR262C, strain YPT6, hits give low values",0.997
same,normalized growth,"S. cerevisiae deletion strains, locus YLR268W, strain sec22, hits give low values",0.866 (active)
same,normalized growth,"S. cerevisiae deletion strains, locus YLR320W, strain mms22, hits give low values",0.926
same,normalized growth,"S. cerevisiae deletion strains, locus YLR330W, strain CHS5, hits give low values",0.981
same,normalized growth,"S. cerevisiae deletion strains, locus YLR342W, strain FKS1 (second series), hits give low values",0.875
same,normalized growth,"S. cerevisiae deletion strains, locus YLR342W, strain FKS1, hits give low values",0.965
same,normalized growth,"S. cerevisiae deletion strains, locus YLR357W, strain rsc2, hits give low values",0.895
same,normalized growth,"S. cerevisiae deletion strains, locus YLR370C, strain arc18, hits give low values",0.988
same,normalized growth,"S. cerevisiae deletion strains, locus YLR371W, strain rom2, hits give low values",0.987
same,normalized growth,"S. cerevisiae deletion strains, locus YLR384C, strain iki3, hits give low values",0.988
same,normalized growth,"S. cerevisiae deletion strains, locus YLR418C, strain cdc73, hits give low values",0.899
same,normalized growth,"S. cerevisiae deletion strains, locus YML016C, strain PPZ1, hits give low values",0.968
same,normalized growth,"S. cerevisiae deletion strains, locus YML032C, strain rad52, hits give low values",0.937
same,normalized growth,"S. cerevisiae deletion strains, locus YML120C, strain ndi1, hits give low values",0.993
same,normalized growth,"S. cerevisiae deletion strains, locus YML124C, strain tub3, hits give low values",0.977
same,normalized growth,"S. cerevisiae deletion strains, locus YMR058W, strain fet3, hits give low values",0.841 (active)
same,normalized growth,"S. cerevisiae deletion strains, locus YMR078C, strain ctf18, hits give low values",0.983
same,normalized growth,"S. cerevisiae deletion strains, locus YMR125W, strain sto1, hits give low values",0.954
same,normalized growth,"S. cerevisiae deletion strains, locus YMR129W, hits give low values",0.981
same,normalized growth,"S. cerevisiae deletion strains, locus YMR205C, strain PFK2, hits give low values",0.998
same,normalized growth,"S. cerevisiae deletion strains, locus YMR223W, strain ubp8, hits give low values",0.969
same,normalized growth,"S. cerevisiae deletion strains, locus YMR231W, strain pep5, hits give low values",0.987
same,normalized growth,"S. cerevisiae deletion strains, locus YMR263W, strain SAP30, hits give low values",0.957
same,normalized growth,"S. cerevisiae deletion strains, locus YMR307W, strain GAS1, hits give low values",0.887
same,normalized growth,"S. cerevisiae deletion strains, locus YNL067W, strain RPL9B, hits give low values",0.93
same,normalized growth,"S. cerevisiae deletion strains, locus YNL071W, strain lat1, hits give low values",0.96
same,normalized growth,"S. cerevisiae deletion strains, locus YNL128W, strain TEP1, hits give low values",0.936
same,normalized growth,"S. cerevisiae deletion strains, locus YNL153C, strain GIM3, hits give low values",0.897
same,normalized growth,"S. cerevisiae deletion strains, locus YNL183C, strain NPR1, hits give low values",0.947
same,normalized growth,"S. cerevisiae deletion strains, locus YNL209W, strain ssb2, hits give low values",0.924 (active)
same,normalized growth,"S. cerevisiae deletion strains, locus YNL233W, strain BNI4, hits give low values",0.919
same,normalized growth,"S. cerevisiae deletion strains, locus YNL248C, strain rpa49, hits give low values",0.921
same,normalized growth,"S. cerevisiae deletion strains, locus YNL250W, strain rad50, hits give low values",0.96
same,normalized growth,"S. cerevisiae deletion strains, locus YNL271C, strain bni1, hits give low values",0.961
same,normalized growth,"S. cerevisiae deletion strains, locus YNL298W, strain CLA4, hits give low values",1
same,normalized growth,"S. cerevisiae deletion strains, locus YNL307C, strain MCK1, hits give low values",0.965
same,normalized growth,"S. cerevisiae deletion strains, locus YNL322C, strain KRE1 (second series), hits give low values",0.958
same,normalized growth,"S. cerevisiae deletion strains, locus YNL322C, strain KRE1, hits give low values",0.985
same,normalized growth,"S. cerevisiae deletion strains, locus YNR049C, strain mso1, hits give low values",0.971
same,normalized growth,"S. cerevisiae deletion strains, locus YNR052C, strain pop2, hits give low values",0.99
same,normalized growth,"S. cerevisiae deletion strains, locus YOL006C, strain TOP1, hits give low values",0.839
same,normalized growth,"S. cerevisiae deletion strains, locus YOL012C, strain htz1",0.807
same,normalized growth,"S. cerevisiae deletion strains, locus YOL147C, strain pex11, hits give low values",0.975
same,normalized growth,"S. cerevisiae deletion strains, locus YOR001W, strain rrp6, hits give low values",0.997
same,normalized growth,"S. cerevisiae deletion strains, locus YOR061W, strain CKA2, hits give low values",0.973
same,normalized growth,"S. cerevisiae deletion strains, locus YOR069W, strain VPS5, hits give low values",0.974
same,normalized growth,"S. cerevisiae deletion strains, locus YOR070C, strain gyp1, hits give low values",0.951
same,normalized growth,"S. cerevisiae deletion strains, locus YOR080W, strain dia2, hits give low values",0.988
same,normalized growth,"S. cerevisiae deletion strains, locus YOR083W, strain WHI5, hits give low values",0.96
same,normalized growth,"S. cerevisiae deletion strains, locus YOR106W, strain vam3, hits give low values",0.974
same,normalized growth,"S. cerevisiae deletion strains, locus YOR136W, strain idh2, hits give low values",0.997
same,normalized growth,"S. cerevisiae deletion strains, locus YOR144C, strain elg1, hits give low values",0.984
same,normalized growth,"S. cerevisiae deletion strains, locus YOR184W, strain ser1, hits give low values",0.978
same,normalized growth,"S. cerevisiae deletion strains, locus YOR231W, strain MKK1, hits give low values",0.972
same,normalized growth,"S. cerevisiae deletion strains, locus YOR265W, strain rbl2, hits give low values",0.974
same,normalized growth,"S. cerevisiae deletion strains, locus YOR270C, strain vph1, hits give low values",0.97
same,normalized growth,"S. cerevisiae deletion strains, locus YOR290C, strain snf2, hits give low values",0.916
same,normalized growth,"S. cerevisiae deletion strains, locus YOR316C, strain cot1, hits give low values",0.992
same,normalized growth,"S. cerevisiae deletion strains, locus YPL051W, strain arl3, hits give low values",0.973
same,normalized growth,"S. cerevisiae deletion strains, locus YPL055C, strain LGE1, hits give low values",0.94
same,normalized growth,"S. cerevisiae deletion strains, locus YPL078C, strain atp4, hits give low values",1.02
same,normalized growth,"S. cerevisiae deletion strains, locus YPL106C, strain sse1, hits give low values",0.898
same,normalized growth,"S. cerevisiae deletion strains, locus YPL240C, strain hsp82, hits give low values",1
same,normalized growth,"S. cerevisiae deletion strains, locus YPL241C, strain CIN2, hits give low values",0.978
same,normalized growth,"S. cerevisiae deletion strains, locus YPL256C, strain CLN2, hits give low values",1.01
same,normalized growth,"S. cerevisiae deletion strains, locus YPR119W, strain clb2, hits give low values",0.985
same,normalized growth,"S. cerevisiae deletion strains, locus YPR141C, strain kar3, hits give low values",0.979
same,normalized growth,"S. cerevisiae deletion strains, locus YPR163C, strain tif3, hits give low values",0.958
same,normalized growth,"S. cerevisiae deletion strains, locus YPR167C, strain met16, hits give low values",0.977
same,normalized growth,"S. cerevisiae deletion strains, strain wtn01, hits give low values",0.934
same,normalized growth,"S. cerevisiae strains, strain wild type, hits give low values",0.95
